Data taken from PubChem BioAssay (NCATS).
Values joined by “and” are separate entries in the source; they are usually repeats but may differ in a detail not shown here. Equal entries are not always repeated. Inconclusive results are not listed. Active and inactive are the calls of the source. Calls come from the whole dose curve; as a rule, active = well fitted inhibition curve with a large enough effect; inconclusive = small, poorly fitted or top-dose-only effect; inactive = flat fitted curve, though single readings scatter.

Assay: P-glycoprotein substrates identified in KB-8-5-11 adenocarcinoma cell line, qHTS therapeutic library screen (AID 1346987); note: nearly all actives have a fitted effect of over 65% in size
Settings: KB-8-5-11 (P-gp overexpressing) viability, CellTiter-Glo, 72 h; series mostly up to 44.5 µM; activity change, negative = cytotoxicity: at the top concentration
Outline: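 P-gp-mediated resistance screen: KB-8-5-11 cells treated 72 h with compounds in dose-response. CellTiter-Glo viability.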
% is set by controls: 0 for no effect and ±100 for the full control effect; potency is the fitted concentration of half-maximal effect.

Row | Compound | activity change, negative = cytotoxicity | Potency | outcome
1 | C[C@@H]1O[C@@H](O[C@H]2CC[C@@]3(C)C(CC[C@]4(C)C3CC=C3[C@@H]5CC(C)(C)CC[C@]5(C(=O)O[C@@H]5O[C@H](CO)[C@@H](O)[C@H](O)[C@H]5O)CC[C@]34C)[C@]2(C)CO)[C@H](O)[C@H](O[C@@H]2O[C@H](CO)[C@@H](O)[C@H](O)[C@H]2O)[C@H]1O (some centres not stated) | 3.4% [at 9.29 µM] (inactive) | – | –
2 | COc1cc2ncnc(Nc3cccc(I)c3)c2cc1OC | – | 5.8 µM (active) | –
3 | CO[C@H]1O[C@@H]2O[C@@]3(C)CCC4[C@H](C)CCC([C@H]1C)[C@]42OO3 (some centres not stated) | 5.9% (inactive) | – | –
4 | COc1cc(F)c(C(C)C)cc1-c1ccc(C(F)(F)F)cc1CN1C(=O)OC(c2cc(C(F)(F)F)cc(C(F)(F)F)c2)C1C (configuration not stated) | – | – | inactive
5 | C1=C/COCc2cc(ccc2OCCN2CCCC2)Nc2nccc(n2)-c2cccc(c2)COC/1 | – | 4.61 µM (active) and 7.31 µM (active) | –
6 | O=c1cc(N2CCN(c3cccc(C(F)(F)F)c3)CC2)[nH]c(=O)n1C1CCCCC1 | -21.8% (inactive) | – | –
7 | CN(C)c1cccc(Oc2cnc(Nc3cccc(O)c3)nc2)c1 | -19% (inactive) | – | –
